# Sampled rows, rich in hits. Any-hit rate of the full collection: about 2.7%.
# IP6K1 inhibitor – inhibitors of human IP6K1. activity change, % (series mostly up to about 58 µM). hit rate 0.81% among 140,000. IP6K1 kinase, ADP-Glo luminescence, 2 h; hits give low values. Q92551; in the data active = activity change below about -25%; note: % is set by controls: 0 for no effect and ±100 for the full control effect
#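 ADP-Glo luminescence measures ADP made by human IP6K1 during a 2 h RT reaction with ATP/IP6 (mix at 1.3 mM/130 uM); top library doses 57.5 and 19.1 uM final.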
# KDM5B inhibitor – KDM5B demethylase inhibition | Potency, µM (highest dose often 57.7 µM), hits mostly inhibitors | KDM5B demethylase, FDH-coupled NADH fluorescence (FDH is formaldehyde dehydrogenase) | AID 1347165 | hit rate 2.6% among 220,000 | Q9UGL1; active = well fitted inhibition curve with a large enough effect; inconclusive = small, poorly fitted or top-dose-only effect; inactive = no such curve, though single readings can be large or run the other way; note: potency is the fitted concentration of half-maximal effect; 0% is about no effect; nearly all actives have a fitted effect of over 70% in size
# Target sequence (Q9UGL1 whole entry, looked up): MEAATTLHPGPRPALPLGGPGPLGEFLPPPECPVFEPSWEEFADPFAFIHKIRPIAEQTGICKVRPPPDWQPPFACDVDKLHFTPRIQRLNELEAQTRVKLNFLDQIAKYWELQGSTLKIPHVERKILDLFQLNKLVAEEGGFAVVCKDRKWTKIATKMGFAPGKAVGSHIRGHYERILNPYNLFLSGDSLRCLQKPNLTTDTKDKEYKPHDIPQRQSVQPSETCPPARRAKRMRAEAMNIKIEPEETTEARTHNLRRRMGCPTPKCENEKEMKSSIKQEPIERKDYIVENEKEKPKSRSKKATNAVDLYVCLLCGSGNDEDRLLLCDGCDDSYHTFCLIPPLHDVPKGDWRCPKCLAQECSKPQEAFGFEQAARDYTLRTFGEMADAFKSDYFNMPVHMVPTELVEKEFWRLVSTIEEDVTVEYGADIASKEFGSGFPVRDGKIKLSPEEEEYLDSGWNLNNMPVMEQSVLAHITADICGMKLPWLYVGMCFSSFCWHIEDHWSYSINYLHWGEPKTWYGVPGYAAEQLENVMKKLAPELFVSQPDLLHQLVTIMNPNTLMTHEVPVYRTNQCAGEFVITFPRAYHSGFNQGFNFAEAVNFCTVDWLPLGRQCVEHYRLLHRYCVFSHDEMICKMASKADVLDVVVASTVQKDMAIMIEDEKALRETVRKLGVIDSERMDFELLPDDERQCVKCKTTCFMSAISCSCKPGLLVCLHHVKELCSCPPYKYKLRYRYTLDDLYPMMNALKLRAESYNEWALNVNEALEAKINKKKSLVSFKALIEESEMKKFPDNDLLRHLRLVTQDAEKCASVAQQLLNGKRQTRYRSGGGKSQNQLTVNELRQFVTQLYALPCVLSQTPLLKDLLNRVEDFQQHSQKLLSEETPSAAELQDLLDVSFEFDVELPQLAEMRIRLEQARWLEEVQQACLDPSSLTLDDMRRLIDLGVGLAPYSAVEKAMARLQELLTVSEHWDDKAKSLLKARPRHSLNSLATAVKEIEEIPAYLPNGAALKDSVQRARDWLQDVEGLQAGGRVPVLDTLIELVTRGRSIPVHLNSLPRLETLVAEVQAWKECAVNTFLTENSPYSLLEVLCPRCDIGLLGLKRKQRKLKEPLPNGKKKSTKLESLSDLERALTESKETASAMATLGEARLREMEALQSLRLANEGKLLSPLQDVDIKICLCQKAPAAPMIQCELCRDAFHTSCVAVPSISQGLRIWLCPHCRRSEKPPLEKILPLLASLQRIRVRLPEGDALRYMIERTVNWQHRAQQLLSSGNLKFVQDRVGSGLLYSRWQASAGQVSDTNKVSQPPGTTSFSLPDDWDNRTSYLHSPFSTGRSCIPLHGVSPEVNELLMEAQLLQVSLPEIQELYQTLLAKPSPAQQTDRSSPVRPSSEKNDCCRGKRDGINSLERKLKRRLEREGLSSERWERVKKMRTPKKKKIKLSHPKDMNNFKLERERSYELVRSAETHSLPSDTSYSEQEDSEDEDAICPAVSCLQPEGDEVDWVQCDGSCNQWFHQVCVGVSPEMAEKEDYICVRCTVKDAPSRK
#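 Compound dilutions met 200 nM (final) KDM5BΔAP for 10 min at room temperature before substrate addition. The substrate mix held 12.5 µM H3K4me3 with cofactors 25 µM α-ketoglutarate and 50 µM Fe²⁺. NADH signal gain over 30 min defined activity.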
# The depositor's hits bear a star; i = inactive; ? = inconclusive; / = no result given.
SMILES,IP6K1 inhibitor,KDM5B inhibitor
Clc1ccc2nc(-c3nc(C4CCOC4)no3)cn2c1 (stereo unspecified),13.3,22.4µM*
Cc1ccc(-c2nc(C(=O)N3CCN(c4ccccc4C)CC3)no2)cc1,3.2,?
O=C(Cc1ccc(F)cc1)N1CCCN(CCc2ccccc2)c2ccccc21,27.2,/
COc1ccccc1-n1c(=O)c(C(=O)NCc2cccs2)nc2cccnc21,0.2,/
O=C(Nc1cccc(F)c1)N1Cc2[nH]cnc2C[C@H]1c1nc(-c2ccccc2)no1,-0.8,28.2µM*
CC(=O)NC1(C)CCN(Cc2ccc(-c3ccccc3Oc3ccccc3)cc2)C1 (stereo unspecified),2.8,?
Cc1ccc(-n2nc3n(c2=O)CCN(C(=O)c2ccc(Cl)nc2)C3)cc1,6.4,25.1µM*
Cc1ccc([S+](=O)([O-])c2nnn3c2nc(NCc2ccncc2)c2ccccc23)cc1,-2.5,?
O=C(Nc1ccc(-c2nnnn2C2CC2)cc1)NC1CCCCCC1,/,i
c1ccc(Cn2ccnc2C2CCN(c3ncnc4ccsc34)CC2)nc1,13.5,i
COc1ccc(-c2ccc(C(=O)NCC3CC3)cc2)nn1,1.4,/
Cc1cccc(CNC(=O)c2c(C)noc2-c2cccs2)c1,6.4,28.2µM*
COc1cc(OC)c(C(=O)N[C@H]2COC[C@H]2Cc2cc(C)no2)cc1OC,45.3,20µM*
CCc1c(C)sc(NC(=O)c2cccc(Cl)c2)c1C#N,/,i
O=C(NCCCc1ccccn1)c1ccc2nc(-c3ccc(F)cc3)cn2c1,2.1,28.2µM*
O=C(c1ccc2cc[nH]c2c1)N1CCC(N2C(=O)C3(CCCCC3)C2c2ccncc2)CC1 (stereo unspecified),-2.8,?
CCc1ccc(NC(=S)NCC(C)(C)N2CCOCC2)cc1,/,i
O=C1Nc2ccc(-c3ccc4c(c3)OCO4)cc2C(=O)N2CCN(C(=O)C3CCCC3)C[C@@H]12,-18.8,22.4µM*
CC(=O)Nc1ccc(CC(=O)N2CCc3c(nc4cc(-c5ccccc5Cl)[nH]n4c3=O)C2)cc1,31.4,25.1µM*
CS(=O)(=O)NC[C@H]1O[C@@H](CC(=O)N2CCN(c3ccccn3)CC2)[C@H](O)[C@@H]1O,8.6,35.5µM*
O=C(CCn1nc(-c2ccc(Cl)cc2)c2ccccc2c1=O)Nc1ccc(Cl)cc1,/,i
Cc1cccc(Nc2ncncc2-c2nc(-c3ccccc3)no2)c1C,-11.5,28.2µM*
CCn1ccc(C(=O)N2C[C@@H](COC)[C@H](c3nc(C)no3)C2)n1,-6.0,i
Cc1nnc([C@@H]2CC(F)(F)CN2C(=O)c2ccoc2C)o1,8.3,i
CCCNC(=O)NCC1c2cc(OC)c(OC)cc2CCN1C(=O)NC(C)C (stereo unspecified),15.5,22.4µM*
SMILES,IP6K1 inhibitor,KDM5B inhibitor
COc1ccc(CC(=O)N2CCC3(CC2)CN(c2ncccn2)CC3CO)cc1 (stereo unspecified),15.5,?
Cc1ccc(C)c([S+](=O)([O-])c2nnn3c2nc(NC2CC2)c2ccccc23)c1,2.3,79.4µM*
Cc1cccn2c(CC(=O)N3CCn4nc(CO)cc4C3)cnc12,-18.4,?
CC(C)/C(=N\NC(=O)c1ccc(C(C)(C)C)cc1)c1ccccc1,/,i
COc1ccc(OC)c(CN2CCCn3nc(C)c(-c4ccccc4OCc4ccccc4)c32)c1,1.1,28.2µM*
CSc1ccc(-c2ccc3c(c2)C(=O)N2CC[C@H](NC(=O)c4cccs4)[C@H]2C(=O)N3)cc1,9.1,25.1µM*
CNC(=O)c1cccc(-n2c(C)nc3cccnc32)c1C,21.5,?
COc1ccc(C(=O)N2CCN(C(=O)c3nc4cccnc4n(Cc4ccccc4OC)c3=O)CC2)cc1,7.6,/
Cc1ccccc1N1CCN(C(=O)c2noc(-c3ccc[nH]c3=O)n2)CC1,6.1,28.2µM*
O=C(N[C@@H]1CN(C(=O)Nc2ccc(F)cc2)CCC[C@H]1O)c1ccc(OCCN2CCCC2)cc1,9.1,28.2µM*
Cc1cccc(N2C(=O)CSC23CCN(C(=O)C2CC2)CC3)c1,2.2,25.1µM*
O=C(c1cc(-c2ccc(F)cc2)c2nncn2n1)N1CCOCC1,13.4,/
O=C(CN1CCC(Cc2ccccc2)CC1)c1c[nH]c2ccccc12,/,i
O=C(c1nc(-c2cc(Cl)cc(Cl)c2)c2ccccn12)N1CCN(c2ncccn2)CC1,6.7,i
COc1ccc(-c2ccc3nnc(CNC(=O)CCc4cccc(OC)c4)n3n2)cc1,8.1,?
Cc1cc(C)n2ncc(CN3CCCC3c3nc(-c4ccncc4)no3)c2n1 (stereo unspecified),10.0,?
Cc1noc(-c2ccn3c(CNC(=O)c4ccccc4Cl)nnc3c2)n1,-3.2,28.2µM*
COC1CN(c2ccc(C)cc2)C12CCN(C(=O)CCCc1ccccc1)CC2 (stereo unspecified),13.7,/
O=C(c1cc2c(s1)CN(C1CCCC1)C2)N1CCCN(c2ncccn2)CC1,8.0,6.31µM*
O=C(N[C@H](c1cccs1)C1CC(O)C1)c1cnn2cc(CCO)cnc12 (stereo partly specified),0.0,14.1µM*
CSc1ccc(Cl)c(C(=O)Nc2ccc3c(c2)CCC3)c1,/,i
Cc1ccc(NC(=O)c2ccc(Cn3ccn4nc5c(c4c3=O)CCCC5)cc2)cc1C,36.1,25.1µM*
CCc1ccc(NC(=O)Cc2cn(C)c3ccccc23)cc1,/,i
Cc1ccc(S(C)(=O)=O)cc1C(=O)Nc1ccc(N2CCOCC2)cc1,/,i
O=C(c1n[nH]c2ccccc12)N1CCc2c(nc3cc(-c4ccccc4Cl)[nH]n3c2=O)C1,21.3,?
SMILES,IP6K1 inhibitor,KDM5B inhibitor
CCN(CC)C(CNC(=O)/C=C/c1cccs1)c1ccccc1 (stereo unspecified),/,i
COc1ccc(NC(=O)N2CCc3nc4cc[nH]n4c(=O)c3C2)cc1,0.0,?
Cc1cc(CNC(=O)c2cccc(F)c2F)c2[nH]c(C)c(C)c2c1,6.1,?
COCCCNc1nc2c([S+](=O)([O-])c3ccc(Br)cc3)nnn2c2ccccc12,10.1,i
Cc1noc(C)c1-c1cc2cc(CO)oc2c(Nc2cccnc2)n1,19.1,?
Cc1cc(C)n2nc(C)c(C(=O)N3CCCC(c4cccc(C(=O)O)c4)C3)c2n1 (stereo unspecified),-9.1,31.6µM*
CNC(=O)[C@H]1CN(C(=O)NCc2ccccc2)[C@]2(C)C(=O)N(CC(=O)N(C)C)c3ccccc3[C@H]12,-3.0,/
Cc1ccccc1NC(=O)C(C#N)=C1CCCC1,/,i
Clc1ccc(/C=N/N=C(c2ccccc2)c2ccccc2)cc1,/,i
Cc1cccc(-c2ccc3c(c2)C(=O)N2CC[C@H](NC(=O)c4cccs4)[C@H]2C(=O)N3)c1C,-4.9,i
COc1ccc(-c2ccc3c(c2)C(=O)N2CC[C@H](NC(=O)NC(C)C)[C@H]2C(=O)N3)c(OC)c1,-0.4,?
Cc1cc(C)cc(-c2[nH]nc3ncc(-c4ccsc4)nc23)c1,31.2,28.2µM*
O=C(O)CC[C@@H]1CN(c2cnccn2)CC[C@@H]1N1CCOCC1,1.4,?
CCCOc1ccccc1C(=O)N1CCc2onc(-c3ccccc3)c2C1,-0.2,i
CC(=O)Nc1cc(-c2cc(C(=O)NCc3cccnc3)c3c(c2)N(C)CCO3)ccn1,-11.3,?
C[C@@H]1C(=O)O[C@H]2[C@H]1CC[C@@]1(C)Cc3sc(NC(=O)CN(C)C)nc3[C@@H](C)[C@H]21,-0.4,i
COc1ccc(C2Nc3ccc(C)cc3[C@H]3OCCC[C@@H]23)cc1Br (stereo partly specified),/,i
COC(=O)C1=C(C)N=C2SC=C(CC(=O)N(C)Cc3ccco3)N2C1c1ccc(Cl)cc1 (stereo unspecified),10.4,17.8µM*
O=C(Nc1cccc2ccccc12)O[C@@H]1CO[C@H]2[C@@H]1OC[C@@H]2NC(=S)Nc1cccc2ccccc12,8.1,?
COc1cccc(CC(=O)NCc2nnc3c(-c4nc(C)no4)cccn23)c1,4.9,17.8µM*
COc1ccc(NC(=O)N2CCc3c(C(=O)Nc4ccc5c(c4)OCO5)cccc32)cc1,-5.8,22.4µM*
